Assay results taken from the supplement of paper PMC12636033.
± gives the standard deviation of the averaged measurements. Whole data set: some 33,000 sequences, median “E-score (rank enrichment, -0.5 to 0.5)” near -0.0043, cut for the highest 2% near 0.24. Many of the other results were omitted from the sample, so the highest values are more common in it than they were.

What follows are sequences tested on 2Sp-muMax20 (muMax20 with two 2,6-bis(methyl)pyridine Cys staples) (assay: PBM 8-mer E-score (E-score (rank enrichment, -0.5 to 0.5)); higher = stronger preferential binding).
Protocol: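 Protein binding microarray (universal PBM chip covering all 10-mers in fixed probe flanks) with chemically synthesized human Max(13-93) bHLH-LZ analogs (not full-length Max) bearing noncanonical residues (hArg, Tha, Aib, Nle at 65) and aromatic Cys staples. Read-out per 8-mer (and its reverse complement): E-score (rank-based enrichment, -0.5 to 0.5) and Z-score of median probe intensity.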

Sequence	PBM 8-mer E-score
GTGTCATA	0.248 ± 0.042
CATGATAG	0.0923 ± 0.043
ACGCACAG	-0.104 ± 0.024
ATCGAAGC	-0.0587 ± 0.14
TGCATGCA	0.282 ± 0.038
ACATAAGT	0.132 ± 0.017
CGTAATTA	0.133 ± 0.0041
CACACTAA	0.172 ± 0.041
CCACGTTC	-0.0572 ± 0.027
GACTATGC	0.0616 ± 0.023
GTCCTTTA	-0.0713 ± 0.029
TCGAGAAA	0.0513 ± 0.046
ACACGTAG	-0.0191 ± 0.055
ATAATGTA	0.261 ± 0.054
TCAATGGA	-0.0717 ± 0.0065
AGACGTGA	0.0537 ± 0.03
AGTAACAA	0.113 ± 0.089
AGACATAC	-0.0281 ± 0.088
CCCTTCAC	0.0356 ± 0.018
AATCATGG	0.129 ± 0.0058
GGATTCTA	0.0681 ± 0.064
CCATGTGA	0.268 ± 0.087
GTTGTCTA	0.0499 ± 0.064
GACTAGTA	0.223 ± 0.033

Sequence	PBM 8-mer E-score
CAATAATC	0.0969 ± 0.081
AACGCGTT	0.0704 ± 0.016
ATCCCCCA	-0.224 ± 0.14
ATTTGAAA	0.168 ± 0.12
CCCAATTA	0.203 ± 0.057
CTCTAGTA	0.125 ± 0.045
AATATAAC	0.203 ± 0.11
AAGTTATA	0.0392 ± 0.07
AGCACGTG	0.4333 ± 0.0023
GCGCGCAA	0.184 ± 0.057
CAACTTGC	-0.157 ± 0.011
ACCCTCGT	0.00159 ± 0.081
AGTCACGG	-0.147 ± 0.052
CGGGTCCC	-0.36 ± 0.051
GTATATGA	0.0252 ± 0.077
ACCGCCCC	0.132 ± 0.0083
CTTATATA	0.166 ± 0.073
CCTATAAA	-0.143 ± 0.042
ACGTGTCA	0.139 ± 0.031
GCGCTCCC	-0.0536 ± 0.052
ATGTGTTC	-0.00117 ± 0.0014
CCGCGCGA	-0.0339 ± 0.029
ACAAGATG	0.115 ± 0.02
AGATGGGC	-0.0126 ± 0.1

Sequence	PBM 8-mer E-score
ACGTGTCT	0.26 ± 0.046
TATCCATA	0.15 ± 0.012
CCATTCGC	-0.13 ± 0.11
GTTCTCTA	-0.185 ± 0.098
ACATGTAG	0.241 ± 0.051
CACGTGCG	0.4142 ± 0.0019
CACTTGAA	0.112 ± 0.02
GTATATAA	0.125 ± 0.0038
AGGATGGC	-0.0191 ± 0.078
ATAACGTC	0.138 ± 0.029
AACAATAC	0.263 ± 0.0036
CGCTTTAG	0.0627 ± 0.011
GAGTTATA	0.104 ± 0.048
TCGTCTCA	-0.0634 ± 0.048
ATCATTAA	0.0844 ± 0.0038
ATGCGTAC	0.00487 ± 0.0049
GCTTACGA	0.0276 ± 0.057
ATTGAGGC	0.167 ± 0.021
CGGCGGAG	-0.149 ± 0.039
AAGCGTGG	0.0965 ± 0.049
ACCAATAT	0.258 ± 0.045
AAACCTGA	-0.0739 ± 0.087
GAAGCCCC	-0.0537 ± 0.047
ACGAGATG	-0.00212 ± 0.067

Sequence	PBM 8-mer E-score
AATCACGC	0.193 ± 0.015
CGTGGAAG	0.163 ± 0.035
GAATGACA	-0.0425 ± 0.0067
CATAGCAA	0.199 ± 0.072
ATGCGTCG	-0.0304 ± 0.0076
GTAGTATA	0.236 ± 0.045
TATCCCGA	-0.0363 ± 0.017
ATATATCA	0.212 ± 0.014
GAGGCGCA	0.0587 ± 0.03
ACTTGAAG	0.186 ± 0.027
AACACGCG	0.213 ± 0.0048
CCCTCCCA	0.353 ± 0.04
AGGGCGAA	-0.00371 ± 0.021
ACAAACGC	-0.0614 ± 0.035
ATACGTAA	0.119 ± 0.077
AGACACAC	0.158 ± 0.0089
TAATGTGA	0.266 ± 0.01
ATTCGCCC	0.0547 ± 0.0036
AAATCAGG	0.041 ± 0.025
TGCTTACA	0.114 ± 0.016
CACAAATC	0.052 ± 0.071
ATAATTAA	0.183 ± 0.096
TCCAACGA	-0.0483 ± 0.18
CGCAGTGA	-0.145

Sequence	PBM 8-mer E-score
AGGACTCA	0.0578 ± 0.11
ACTGTATA	0.213 ± 0.085
CTATAAAA	-0.0627 ± 0.04
CTTCGTTC	-0.0473 ± 0.038
CATATAAA	0.323 ± 0.008
ATCATGTA	0.113 ± 0.059
ACCTGCCA	-0.188 ± 0.047
GTATCAAA	0.167 ± 0.037
ATATGTGG	0.218 ± 0.032
AATTCTTC	0.0644 ± 0.062
AGATATAC	0.146 ± 0.046
AATCAACC	0.157 ± 0.047
ACACACAA	0.0759 ± 0.063
AAGATATA	0.259 ± 0.022
GACTTCAA	0.0921 ± 0.077
GTAAAACA	0.174 ± 0.056
GCAACGTA	-0.119 ± 0.038
AAATAACA	0.182 ± 0.057
AGCTTTTA	0.0891 ± 0.031
CACGCGCC	0.262 ± 0.027
ATTTAAAC	0.329 ± 0.047
CTCCATAA	0.0393 ± 0.028
AGAGGGAG	0.112 ± 0.027
TGTATACA	0.315 ± 0.067

Sequence	PBM 8-mer E-score
ATTGTATC	0.254 ± 0.043
AAGGCCTG	-0.212 ± 0.061
AACAAATT	0.265 ± 0.0042
CTCTCTCC	-0.18 ± 0.14
ATGTACTG	0.0436 ± 0.099
ATATTGTC	0.121 ± 0.03
ACATGTAT	0.277 ± 0.0074
TCGGAAGA	-0.155 ± 0.038
ACTTCCGG	-0.229 ± 0.1
CATGGGTA	0.072 ± 0.066
ATTACCCG	-0.0469 ± 0.081
CTGTATCC	0.236 ± 0.0094
ACCTTATG	0.0929 ± 0.036
ACGAACTA	-0.0202 ± 0.1
ACGTGGTC	0.129 ± 0.092
ACATGTGA	0.312 ± 0.0028
ATATTATG	0.274 ± 0.083
CGCCAGCA	-0.199 ± 0.1
AGCCTTGG	0.0479 ± 0.022
GATTAATA	0.274 ± 0.062
ACATATGG	0.0892 ± 0.04
CTGATCAA	-0.0225 ± 0.021
TTGCGCAA	0.344 ± 0.0038
CTGCCCGC	-0.0236 ± 0.011

Sequence	PBM 8-mer E-score
TCGATACA	0.197 ± 0.0083
TCATACGA	0.214 ± 0.047
GACTATAA	0.0335 ± 0.072
ATTTCGTG	0.166 ± 0.031
ATGATAGG	0.00318 ± 0.11
AGAGCCAA	0.00188 ± 0.0012
ACCACGCG	0.363 ± 0.023
ATACCGCA	0.013 ± 0.035
AATGGGTA	0.0946 ± 0.14
TAATATAA	0.242 ± 0.035
CAACCCCA	0.264 ± 0.035
CTTTTTCA	0.0855 ± 0.061
CAACCTCG	-0.194 ± 0.05
ATACATTG	0.106 ± 0.029
CCCCAAGA	0.144 ± 0.023
CCGGCGGC	-0.269 ± 0.029
AATAAAAC	0.223 ± 0.072
GAGGGTCC	-0.156 ± 0.027
GATATAAA	0.191 ± 0.046
TATTATCA	0.122 ± 0.025
CCCCCATA	0.0149 ± 0.042
GAATATTC	0.189 ± 0.064
CACAGCGG	-0.125 ± 0.059
CACATGTC	0.0937 ± 0.018

Sequence	PBM 8-mer E-score
ACGTGTAA	0.173 ± 0.072
AAACGTGG	0.0452 ± 0.042
GTTCCTCA	-0.0919 ± 0.021
TAATTATA	0.245 ± 0.027
AACGTGCG	0.129 ± 0.11
AATGTATA	0.269 ± 0.048
ACATCGAG	0.0846 ± 0.046
ACATAATA	0.262 ± 0.075
ATAATTGA	0.2552 ± 0.0018
TCACACAA	0.238 ± 0.017
ATATTTTA	0.245 ± 0.02
ACACAAAC	0.271 ± 0.025
CTTAAGTC	-0.0675 ± 0.033
AATCATGA	0.124 ± 0.13
AGTTAATA	0.138 ± 0.027
AAGGGGGG	-0.275 ± 0.053
ATAGCATC	0.118 ± 0.015
AGGTATCA	0.238 ± 0.043
CAGTGGCA	-0.004 ± 0.031
GCCGCAGA	-0.0428 ± 0.041
ATCGAAGG	-0.0475 ± 0.11
AGGAGCCC	0.00737 ± 0.03
AGTGTAAT	0.114 ± 0.14
GACAATAC	0.144 ± 0.15

Sequence	PBM 8-mer E-score
CTTTACGA	-0.0477 ± 0.0036
GACGCGGC	-0.08 ± 0.03
AGTCTCTA	0.0513 ± 0.038
ATACTGAC	0.0362 ± 0.0098
GTCTAGTA	0.246 ± 0.021
ATTTCAGA	0.0234 ± 0.035
TCACCCCA	0.276 ± 0.021
ACACATAA	0.24 ± 0.037
ATATAGGG	0.0694 ± 0.043
CCATAATA	0.161 ± 0.054
CACATGTA	0.312 ± 0.02
CTAATATC	0.173 ± 0.038
AGGTTGCC	-0.164 ± 0.035
ATTATAAC	0.247 ± 0.041
CTATAAAC	0.0618 ± 0.024
GAAATGCA	0.135 ± 0.11
GGCCCATA	-0.0969 ± 0.099
AGATTGGA	0.0807 ± 0.089
AGTACACA	0.196 ± 0.098
TGGAACCA	-0.0848 ± 0.06
AACCATTG	-0.145 ± 0.014
ACAATAAG	0.1254 ± 0.001
